This is a sample that favours compounds with a hit; in the whole collection about 2.4% have one here.
D2 PAM-1 – positive allosteric modulators of human D2 dopamine receptor; potentiation, % at 10 µM; HEK293 T-REx D2, calcium flux, EC20 dopamine potentiation; P14416; 0.34% of 340,000 active;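 active means potentiation over 3 SD above the plate norm, cut at about 30% in these data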; further: 0% is about no effect
Target sequence (P14416 whole entry, looked up): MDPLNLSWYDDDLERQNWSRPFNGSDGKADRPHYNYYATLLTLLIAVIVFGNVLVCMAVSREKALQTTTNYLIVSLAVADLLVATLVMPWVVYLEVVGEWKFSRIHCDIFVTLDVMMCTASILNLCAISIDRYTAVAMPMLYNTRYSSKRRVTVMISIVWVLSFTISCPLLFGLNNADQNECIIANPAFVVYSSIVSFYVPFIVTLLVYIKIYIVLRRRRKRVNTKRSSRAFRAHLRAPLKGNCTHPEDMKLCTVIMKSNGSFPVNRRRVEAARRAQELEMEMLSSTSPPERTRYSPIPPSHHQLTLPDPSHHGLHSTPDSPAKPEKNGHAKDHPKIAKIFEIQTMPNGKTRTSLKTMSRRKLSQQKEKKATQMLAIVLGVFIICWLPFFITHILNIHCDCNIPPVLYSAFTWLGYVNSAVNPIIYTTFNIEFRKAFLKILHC
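Calcium flux readout, no-wash dye, 1 read/s. Inducible HEK293 Trex D2 line, overnight 30 C. Compound alone 180 s (agonist flags), then EC20 dopamine, another 180 s to score potentiation.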
D2 ag-1 – human D2 receptor agonism in beta-arrestin assay; P14416; DiscoveRx PathHunter D2 beta-arrestin, luminescence, 90 min; 100% = 57 uM dopamine signal; activation, % (no concentration beside the values); 0.084% of 360,000 active; AID 624465; in the data active means activation above about 40%; inconclusive means between about 15% and that limit
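Agonist mode: compounds alone added to overnight-plated D2 PathHunter cells for 90 min at 37 C, with 57 uM final dopamine (EC100) defining full response. Beta-arrestin recruitment detected by chemiluminescent reagent, read after 1 h at ambient temperature.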
D2 ag-2 – activates the human D2 dopamine receptor | P14416 | HEK293 T-REx D2 cells, calcium flux agonist mode | activation, % at 2 µM | 0.53% of 340,000 active | AID 485358;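 active means activation over 3 SD above normal in the single-dose calcium agonist read, cut at about 30% in these data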; further: 0% is about no effect
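Tetracycline-induced HEK293 Trex cells with D2 receptor force-coupled to calcium signaling, plated overnight at 30 C and loaded with no-wash calcium dye. Calcium flux read kinetically for 180 s after compound addition; responses flag agonists.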
D2 PAM-2 – positive allosteric modulators of human D2 dopamine receptor; P14416; DiscoveRx D2 beta-arrestin cells, luminescence, 90 min; 100% = 57 uM dopamine signal; potentiation, % (no concentration beside the values); 0.23% of 360,000 active; AID 624464; in the data active means potentiation above about 50%; inconclusive means mostly about 30% to 49%
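D2 cells co-treated with compound plus 50 nM dopamine (EC20) for 90 min at 37 deg C to detect potentiation. Beta-arrestin recruitment was read as enzyme-fragment luminescence after 1 h at ambient temperature. Full response was set by 57 uM dopamine.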
D2 antag – antagonists of human D2 dopamine receptor; inhibition, % at 10 µM; 2% of 340,000 active; P14416; HEK293 TREx D2 cells, calcium flux, dopamine EC80; in the data active means inhibition above about 30%; inactive means below that, where a call was filed; further: 0% is about no effect
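Antagonism is scored as inhibition of an EC80 dopamine-evoked calcium signal in a force-coupled, tetracycline-inducible HEK293 T-REx D2 line, with compound present 180 s before agonist.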
Active calls of the source: *; ? = inconclusive; . = no result given.

SMILES	D2 PAM-1	D2 ag-1	D2 ag-2	D2 PAM-2	D2 antag
Cc1cccnc1NC(=O)c1ccc(Cl)c(S(=O)(=O)N2CCCCCC2)c1	-1	1	0	-14	56*
CCc1cc2ccc(C)cc2nc1SCC(=O)Nc1cc(C)on1	3	-1	0	0	-7
Clc1cccc(-c2ccc(CNCCCN3CCOCC3)o2)c1	-21	-3	-1	-20	92*
CC(C)OCC(O)CN1CCC(Cc2ccccc2)CC1 (stereo not drawn)	-22	0	1	-17	10
Cn1nnnc1SCC(=O)Nc1ccc(Br)cc1Cl	44*	-2	0	6	7
CCS(=O)(=O)c1ccc2oc(Nc3ccc(OC)cc3)nc2c1	-3	-4	-1	4	34*
O=C(c1cc(-c2ccc(Cl)cc2Cl)on1)N1CCN(C(=O)c2ccco2)CC1	49*	-1	1	-7	-1
CC1CCCCN1C(=O)c1cccc(NC(=O)c2ccccc2)c1 (stereo not drawn)	-2	-4	-1	-9	37*
CCCCC1=CC2=C(c3ccco3)C(=O)C(C)(OC(=O)c3ccc(OC)cc3)C(=O)C2=CN1Cc1ccc2c(c1)OCO2 (stereo not drawn)	0	0	0	-16	33*
Nc1nonc1/C(=N/O)N1CCN(CCO)CC1	-18	1	1	-13	51*
CC(Oc1ccccc1)C(=O)NC1=NCCS1 (stereo not drawn)	-4	0	0	14	0
Cc1cc(C)n(CCn2nc(C)cc2C)n1	-1	-1	1	-10	41*
CN(C)CCN(C(=O)c1ccc(S(=O)(=O)N2CCc3ccccc32)cc1)c1nc2ccc(F)cc2s1	-18	-6	-1	-22	69*
COC(=O)c1cccc(-c2ccc(/C=N/N3C(=O)C4C5C=CC(C6CC56)C4C3=O)o2)c1 (stereo not drawn)	-1	0	0	-6	32*
CC1(C)CC(=O)c2cc(OCC(=O)NCCCN3CCN(c4ccccc4F)CC3)ccc2O1	-25	?	78*	4	82*
Clc1ccccc1CN(Cc1ccccc1)C(c1cccs1)c1nnnn1C1CCCC1 (stereo not drawn)	-6	-5	0	-17	50*
COc1ccc(-n2nc(C(=O)N(C)c3cc(Cl)ccc3OC)c3c4ccccc4n(C)c3c2=O)cc1	-1	.	0	.	.
O=C1C=C(c2ccccc2)C[C@H](c2cccs2)[C@H]1n1nnc([N+](=O)[O-])n1	-1	13	.	58*	.
CC(Sc1ncccn1)C(=O)Nc1ccc2c(c1)OCCO2 (stereo not drawn)	.	-3	.	-36	.
O=C(CCN1CCC(c2ccccc2)C1)c1cccs1 (stereo not drawn)	-23	-1	0	-16	11
COc1ccccc1C(=O)Nc1ccccc1OCc1cc(=O)n2cc(C)sc2n1	0	.	0	.	.
CN(C)S(=O)(=O)c1ccc2c(c1)c(=O)c(C(=O)N1CCN(c3cccc(Cl)c3)CC1)cn2C	15	.	3	.	.
COc1ccc(-c2nc(CSc3nnc(C)n4c3cc3sccc34)c(C)o2)cc1	-4	.	-1	.	.
COc1ccccc1NC(=O)NC1CCS(=O)(=O)C1 (stereo not drawn)	-5	-4	1	-4	39*
O=C(Nc1cccc(Cl)c1Cl)c1cc(S(=O)(=O)N2CCC3(CC2)OCCO3)ccc1F	17	.	1	.	.
SMILES	D2 PAM-1	D2 ag-1	D2 ag-2	D2 PAM-2	D2 antag
CCOC(=O)c1c(NC(=O)Nc2ccc(F)cc2)sc(C(=O)N(C)C)c1C	6	.	-1	.	.
COc1cccc(CNC(=O)Cn2c(=O)ccc3cc(S(=O)(=O)N4CCC(C)CC4)ccc32)c1	-5	.	1	.	.
CC(Oc1coc(CN2CCN(C(=O)c3ccco3)CC2)cc1=O)c1ccccc1 (stereo not drawn)	-3	4	31*	-22	-3
Cc1ccc(OCC(=O)OCc2cc(=O)n3c(C)csc3n2)cc1	-9	.	1	.	.
O=S(=O)(Nc1ccc(-n2cnnn2)cc1)c1cccs1	20	-2	0	-2	-4
COc1ccccc1N1CCN(CC(=O)c2c(C)[nH]c3ccccc23)CC1	-26	0	1	-34	31*
COc1cccc(CN2C(=O)c3ccccc3Sc3ccc(C(=O)NCCc4ccc(Cl)cc4)cc32)c1	-3	.	1	.	.
Cc1ccc(OCC(=O)O/N=C(\N)Cc2cccs2)cc1C	.	-2	.	-4	.
COc1ccc(C(=O)N2CCC(c3nc(-c4ccc(S(=O)(=O)N5CCCC5)cc4)no3)CC2)cc1	7	.	0	.	.
COc1ccc(C2CC(O)(c3ccccc3)Oc3c(C)ccc(C)c32)cc1 (stereo not drawn)	21	-4	1	-3	4
CCOc1ccc(NC(=O)CN(c2ccc(Cl)cc2C)S(=O)(=O)c2ccccc2)cc1	2	.	1	.	.
CCc1cccc(NC(=O)CCn2c(=O)c3cccn3c3cccnc32)c1	-3	.	1	.	.
C=CCn1c(N)c(-c2nc3ccccc3n2C)sc1=S	31*	-1	1	-9	-14
Cc1ccc[n+](C(C)C(=O)Nc2ccc(C)c([N+](=O)[O-])c2)c1 (stereo not drawn)	-17	-3	3	-36	43*
NS(=O)(=O)c1ccc(N2CCN(C(=O)C3COc4ccccc4O3)CC2)nc1 (stereo not drawn)	1	-1	-1	7	35*
O=C(CN1CCCCC1)N1CCc2ccccc21	-21	1	0	-10	11
Cc1ccccc1NC(=O)CC1SCCNC1=O (stereo not drawn)	4	-2	-1	-4	45*
Cc1cc(C)cc(NC(=O)CN2C(=O)c3ccccc3Sc3ccc(C(=O)N4CCCC4)cc32)c1	-11	.	.	.	.
CCOc1ccc(NC(=O)CSc2nnc(C3CC3)n2C)cc1S(=O)(=O)N1CCCCC1	-6	0	0	3	44*
CCOC(=O)C1CCCN(C(=O)CNC(=O)c2nn(-c3ccc(OC)c(Cl)c3)c(=O)c3ccccc23)C1 (stereo not drawn)	3	-1	0	11	-15
Nc1ccc2ncccc2c1N	.	2	.	20	.
CCOc1ccc(CCNC(=O)CN2C(=O)COc3ccc(S(=O)(=O)N4CCC(C)CC4)cc32)cc1	-9	.	-1	.	.
COc1cccc(NC(=O)C2CCCN2C(=O)Nc2ccccc2)c1 (stereo not drawn)	4	-5	-1	-14	33*
CC(=O)c1cccc(NC(=O)CSc2nc3ccccc3nc2Cc2ccc(F)cc2)c1	10	.	3	.	.
CCc1ccc(C(=O)c2cn(Cc3ccc(F)cc3)c3cc(OC)c(OC)cc3c2=O)cc1	-1	.	0	.	.
Fc1ccc(N2CCN(C3CCC(c4ccccc4)CC3)CC2)cc1 (stereo not drawn)	-18	-4	12	0	53*
COc1cn(CC(=O)Nc2ccc(F)cc2)c(CN2CCCCC2)cc1=O	15	.	0	.	.
CSCCC(NC(=O)c1ccccc1)C(=O)NCCc1ccc2c(c1)OCCO2 (stereo not drawn)	-10	1	0	-28	66*

Source: PubChem BioAssay (National Center for Advancing Translational Sciences (NCATS))
